These results are taken from PubChem BioAssay.

The subject of experiment [1] is Human papillomavirus type 1a protein E7 (residues 44-93). The experiment in a line: small molecules binding HPV E7 44-93 – biochemical, small-molecule microarray, residues 44-93, 635 nm fluorescence, primary screen (AID 1108).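 Also: E7 fragment applied at 1 µg/mL in TBST for 1 h at 4 C; score combines spot fluorescence with its signal to noise ratio.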 To be noted: fluorescence 635 nm, higher = more signal.
The nature of experiment [2]: hepatitis C replication reporter changes, two-sided – Huh7 cells, luciferase reporter, HCV replication inhibitor project, primary screen (AID 1109).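 Also: huh7 hepatoma cells harbouring a luciferase neomycin HCV replicon reporter; luciferase luminescence as measure of HCV replicon replication; test concentration not given here.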 As to conditions: Huh7 HCV replicon luciferase reporter, 48 h; higher = more signal.
Experiment [3] has as its target Left-right determination factor 2 (Homo sapiens) (UniProt O00292). Put plainly: small molecules binding LEFTY2 protein – biochemical, small-molecule microarray, 635 nm fluorescence scan, primary screen (AID 1110). To be noted: higher = more signal.
For experiment [4], the target named is Calmodulin-1 (Homo sapiens) (UniProt P0DP23). The experiment in a line: small molecules binding calmodulin-1 with EGTA – biochemical, small-molecule microarray, Cy5-labelled CALM1, profiling panel (AID 1111).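 Also: labelled calmodulin applied in Tris saline Tween buffer holding calcium plus EGTA and DTT.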 To be noted: Cy5-CALM1 binding fluorescence, higher = more signal.
Experiment [5] has the same target. The experiment in a line: small molecules binding Ca-loaded calmodulin-1 – biochemical, small-molecule microarray, Cy5-labelled CALM1, plus calcium, artefact control for SMM control-protein annotation, profiling panel (AID 1112).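 Also: score merges spot fluorescence with signal to noise from triplicate slides.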 To be noted: Cy5-CALM1 binding fluorescence, higher = more signal.
Experiment [6] can be described thus: probe aWnt5a binding to arrayed compounds – biochemical, biotinylated probe, 635/667 nm fluorescence, primary screen (AID 1113).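 Also: score merges 667 nm fluorescence intensity with signal-to-noise per printed feature.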 As to conditions: small-molecule microarray, higher = more signal.
Experiment [7] can be described thus: probe aShh binding to arrayed compounds – biochemical, biotinylated probe, 635/667 nm fluorescence, primary screen (AID 1114).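 Also: probe is biotin-labelled aShh protein from a stem cell growth factor screen; measures binding of labelled protein to compounds printed on the slide; score merges feature fluorescence at 667 nm with signal-to-noise.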 To be noted: small-molecule microarray, higher = more signal.
A short description of experiment [8]: probe aNog binding to arrayed compounds – biochemical, biotinylated probe, 635/667 nm fluorescence, primary screen (AID 1115).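 Also: probe is biotinylated aNog protein used at 0.15 µg/mL for 1 h at 4 C; z-score combines 667 nm fluorescence of each spot with its signal to noise.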 As to conditions: small-molecule microarray, higher = more signal.
Experiment [9] deals with Torsin-1A-interacting protein 1 (Homo sapiens) (UniProt Q5JTV8). Put plainly: compound microarray binding of lysate hLAP1 – cell lysate, small-molecule microarray, COS7 lysate, 635/667 nm fluorescence, primary screen (AID 1116). As to conditions: 635 nm fluorescence, higher = more signal.
Chain of Torsin-1A-interacting protein 1 (Homo sapiens) (Q5JTV8 whole entry, looked up): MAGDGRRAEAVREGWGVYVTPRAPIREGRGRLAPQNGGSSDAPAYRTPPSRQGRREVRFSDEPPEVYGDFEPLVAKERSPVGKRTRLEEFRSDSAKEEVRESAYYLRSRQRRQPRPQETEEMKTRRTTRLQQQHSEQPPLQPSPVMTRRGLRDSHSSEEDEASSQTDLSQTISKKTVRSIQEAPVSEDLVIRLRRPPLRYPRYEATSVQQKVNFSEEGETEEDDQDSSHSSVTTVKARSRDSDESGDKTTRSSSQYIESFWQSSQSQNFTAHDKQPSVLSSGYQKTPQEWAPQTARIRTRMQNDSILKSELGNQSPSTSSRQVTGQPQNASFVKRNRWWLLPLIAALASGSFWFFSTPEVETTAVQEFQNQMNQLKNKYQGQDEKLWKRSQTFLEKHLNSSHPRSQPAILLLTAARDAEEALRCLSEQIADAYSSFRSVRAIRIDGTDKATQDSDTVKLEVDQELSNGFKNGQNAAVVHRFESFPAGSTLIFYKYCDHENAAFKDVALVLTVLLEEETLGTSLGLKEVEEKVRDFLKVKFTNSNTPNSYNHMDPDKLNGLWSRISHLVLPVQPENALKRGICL
Experiment [10] deals with Alpha-bungarotoxin (Bungarus multicinctus) (UniProt P60615). The experiment in a line: compounds binding labelled alpha-BTX control protein – biochemical, small-molecule microarray, Alexa647 label, 635/667 nm fluorescence, artefact control for SMM control protein annotation, profiling panel (AID 1117). To be noted: alpha-BTX-A647 binding fluorescence, higher = more signal.
Chain of Alpha-bungarotoxin (Bungarus multicinctus) (P60615 whole entry, looked up): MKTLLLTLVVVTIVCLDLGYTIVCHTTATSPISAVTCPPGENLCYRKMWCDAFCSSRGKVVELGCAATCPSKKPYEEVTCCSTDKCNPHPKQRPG

Chain of Left-right determination factor 2 (Homo sapiens) (O00292 whole entry, looked up): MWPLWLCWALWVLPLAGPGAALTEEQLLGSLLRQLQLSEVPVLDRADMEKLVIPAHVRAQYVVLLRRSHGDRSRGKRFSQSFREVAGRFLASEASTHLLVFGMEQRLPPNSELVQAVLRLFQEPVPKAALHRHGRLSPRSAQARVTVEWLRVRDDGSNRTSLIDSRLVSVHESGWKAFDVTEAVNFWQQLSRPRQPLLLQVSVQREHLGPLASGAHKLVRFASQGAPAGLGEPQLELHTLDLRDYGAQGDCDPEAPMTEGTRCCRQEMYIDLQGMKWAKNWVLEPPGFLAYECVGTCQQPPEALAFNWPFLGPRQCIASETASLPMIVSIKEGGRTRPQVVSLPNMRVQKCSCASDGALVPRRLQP

As for `O=C1NC(=O)C2C1C=CC(C(O)c1cccc3ccccc13)N2Nc1ccc(Cl)cc1Cl` (stereo not given), the composite z-score in experiment [1] was 1.38; in [3], -0.908; in experiment [4], 1.49; in experiment [5], 0.973; in experiment [6] it was 0.0654; in [7] it was 0.481. Besides, the composite z-score turned out to be 1.4 in experiment [8], 0.723 in experiment [9] and 1.1 in experiment [10]. The same compound came in with a z-score in experiment [2] of -0.445.

For `CCC[C@@H]1C[C@@]1(CCC)[C@@H](NC(=O)OCc1ccccc1)c1ccc(-c2ccccc2)cc1`, the composite z-score was -0.44 in experiment [1]; -0.484 in experiment [3]; 0.233 in experiment [4]; 1.1 in experiment [5]; -0.0026 in experiment [6]; 1.42 in [7]. Also, the composite z-score in experiment [8] is -0.304; in experiment [9], -0.143; in experiment [10], -0.899. The same compound displayed a z-score in [2] of -1.5.

Regarding `O=c1n(-c2ccccc2)c(=O)n2n1CC(COc1ccccc1)=C([C@H](O)CCc1ccccc1)[C@@H]2CO`, the composite z-score in experiment [1] is 0.676; in experiment [3], 0.892; in experiment [4], -0.833; in experiment [5] it was -0.556; in [6], -0.0269; in [7], -0.338. Also, the composite z-score in experiment [8] was -0.588; in [9], 0.0355; in experiment [10], 0.5. The compound further displayed a z-score in experiment [2] of -2.17.

Take `N#Cc1ccc(NN2C(C(O)c3ccc(F)cc3)C=CC3C(=O)N(c4ccccc4)C(=O)C32)cc1` (stereo not given): the composite z-score is 0.771 in [1]; -0.81 in experiment [3]; 2.39 in experiment [4]; 1.04 in experiment [5]; 0.0334 in [6]; -0.0578 in experiment [7]. Also, the figures for the composite z-score in experiment [8], in experiment [9] and in experiment [10] were 1.83, 2.24 and 1.05, respectively. Also, the z-score in experiment [2] was -0.41.

Take `COCCOC(=O)N1C(=O)[C@@]2(c3cc(C#CCNC(N)=O)ccc31)[C@H](C(=O)N1CCc3cc(OC)c(OC)cc3C1)[C@H]1C(=O)O[C@H](c3ccccc3)[C@H](c3ccccc3)N1[C@@H]2c1ccccc1OCCO`: the composite z-score was 0.843 in experiment [1]; 0.76 in experiment [3]; 1.29 in [4]; 0.582 in [5]; -0.0786 in experiment [6]; -0.305 in experiment [7]. Moreover, the composite z-score is 0.39 in experiment [8], 1.03 in [9] and 1.85 in experiment [10]. Besides, in experiment [2], the z-score was -1.03.

For `COC(=O)[C@@]1(Cc2ccc(F)cc2)[C@H]2c3cc(C(=O)N(C)C)n(Cc4cc(F)cc5c4OCOC5)c3C[C@H]2CN1C(=O)c1ccccc1`, the composite z-score in [1] is 1.41; in [3], 0.011; in experiment [4], 1.68; in experiment [5], 0.0074; in [6] it was -0.001; in experiment [7] it was 0.0856. The results for the composite z-score in experiment [8], in experiment [9] and in experiment [10] were 0.468, 0.822 and 1.04, respectively. In addition, in experiment [2], the z-score was -1.81.

Consider `COCCOC(=O)N1C(=O)[C@@]2(c3cc(C#CC4(O)CCCCCC4)ccc31)[C@H](c1ccc(O)cc1)N1[C@H](c3ccccc3)[C@H](c3ccccc3)OC(=O)[C@H]1[C@@H]2C(=O)NC[C@H](O)c1ccccc1`, for which the composite z-score is 1.05 in experiment [1]; 0.951 in [3]; 0.896 in [4]; 0.524 in experiment [5]; -0.0339 in experiment [6]; 0.14 in experiment [7]. The composite z-score in experiment [8] was determined as 0.0896; in experiment [9], 1.6; in [10], 1.76. In addition, the z-score in experiment [2] was -1.03.

Take `C=CC[C@]1(C(=O)O)COC(c2ccc(OCCCO)cc2)=N1`: the composite z-score in experiment [1] was 0.549; in experiment [3], 0.268; in experiment [4] it was 0.0295; in experiment [5], 0.47; in experiment [6], -0.0203; in experiment [7], -0.138. For the same compound, the values for the composite z-score in experiment [8], in [9] and in experiment [10] were -0.419, -0.0942 and 0.291, respectively. Also, the z-score in [2] was 0.183.

In the case of `CO[C@H]1O[C@H](CO)[C@@H](OC(=O)Nc2ccc3c(c2)OCO3)[C@H](OC(=O)c2cc3ccccc3[nH]2)[C@H]1OC(=O)c1cc2ccccc2[nH]1`, the composite z-score in experiment [1] was -0.343; in [3], 0.117; in experiment [4], -0.418; in [5] it was -0.83; in experiment [6] it was -0.168; in experiment [7] it was -0.0709. For the same compound, the composite z-score is -0.315 in experiment [8], 0.0724 in [9] and 0.279 in experiment [10]. The z-score in experiment [2] is -1.99.

In the case of `C=CCC(OC(C)=O)[C@@H]1[C@@H](N(Cc2cccc3ccccc23)C(=O)Cc2ccc(F)cc2)c2cc(OCCCO)ccc2N1C(=O)c1ccc2ccccc2n1` (stereo not given in full), the composite z-score was -0.829 in [1]; 0.226 in experiment [3]; 0.304 in experiment [4]; 0.398 in [5]; -0.18 in [6]; -0.123 in [7]. Besides, the figures for the composite z-score in [8], in experiment [9] and in [10] were -0.432, 0.0149 and 0.411, respectively. The same compound displayed a z-score in experiment [2] of -0.562.

In the case of `COCCOC(=O)N1C(=O)[C@@]2(c3cc(C#Cc4ccc(OC)cc4)ccc31)[C@H](C(=O)Nc1nc3ccccc3s1)[C@H]1C(=O)O[C@H](c3ccccc3)[C@H](c3ccccc3)N1[C@@H]2c1ccc(OCCO)cc1`, the composite z-score in experiment [1] was 1.17; in experiment [3] it was 0.785; in [4] it was 0.762; in [5] it was -0.621; in [6], -0.0704; in experiment [7], -0.223. Further, the values for the composite z-score in [8], in [9] and in experiment [10] were -0.268, 0.179 and 1, respectively. This compound yielded a z-score in [2] of -2.19.

On to `Cc1ccc(S[C@]2(C(=O)O)CC(=O)N(Cc3cc(C(F)(F)F)cc(C(F)(F)F)c3)[C@@H]2c2ccc(CO)cc2)cc1`, for which the composite z-score is -0.0234 in experiment [1]; -2.28 in experiment [3]; -0.743 in [4]; 0.168 in experiment [5]; -0.226 in experiment [6]; -0.0483 in experiment [7]. Further, the figures for the composite z-score in experiment [8], in experiment [9] and in experiment [10] were -0.0733, -0.155 and -0.876, respectively. The same compound came in with a z-score in [2] of -0.0295.
